For some of these results: Entries with a potency or affinity are not part of this list.
What was measured:
Set-up in all cases: scale not given: direction of the effect not stated beside the values
[1] = molecular target: Protein translocase subunit SecA (Escherichia coli (strain K12)) (UniProt P10408); test: Assay to Identify E. coli SecA ATPase Inhibitors; format: functional; conditions: 30 µM
[2] = molecular target: T1, Ubiquitin-activating enzyme e1, putative (Leishmania donovani (strain BPK282A1)) (UniProt E9BSI1); test: Leishmania donovani Ubiquitin Activating Enzyme (LdE1); format: functional; conditions: 30 µM
T1 sequence (whole entry): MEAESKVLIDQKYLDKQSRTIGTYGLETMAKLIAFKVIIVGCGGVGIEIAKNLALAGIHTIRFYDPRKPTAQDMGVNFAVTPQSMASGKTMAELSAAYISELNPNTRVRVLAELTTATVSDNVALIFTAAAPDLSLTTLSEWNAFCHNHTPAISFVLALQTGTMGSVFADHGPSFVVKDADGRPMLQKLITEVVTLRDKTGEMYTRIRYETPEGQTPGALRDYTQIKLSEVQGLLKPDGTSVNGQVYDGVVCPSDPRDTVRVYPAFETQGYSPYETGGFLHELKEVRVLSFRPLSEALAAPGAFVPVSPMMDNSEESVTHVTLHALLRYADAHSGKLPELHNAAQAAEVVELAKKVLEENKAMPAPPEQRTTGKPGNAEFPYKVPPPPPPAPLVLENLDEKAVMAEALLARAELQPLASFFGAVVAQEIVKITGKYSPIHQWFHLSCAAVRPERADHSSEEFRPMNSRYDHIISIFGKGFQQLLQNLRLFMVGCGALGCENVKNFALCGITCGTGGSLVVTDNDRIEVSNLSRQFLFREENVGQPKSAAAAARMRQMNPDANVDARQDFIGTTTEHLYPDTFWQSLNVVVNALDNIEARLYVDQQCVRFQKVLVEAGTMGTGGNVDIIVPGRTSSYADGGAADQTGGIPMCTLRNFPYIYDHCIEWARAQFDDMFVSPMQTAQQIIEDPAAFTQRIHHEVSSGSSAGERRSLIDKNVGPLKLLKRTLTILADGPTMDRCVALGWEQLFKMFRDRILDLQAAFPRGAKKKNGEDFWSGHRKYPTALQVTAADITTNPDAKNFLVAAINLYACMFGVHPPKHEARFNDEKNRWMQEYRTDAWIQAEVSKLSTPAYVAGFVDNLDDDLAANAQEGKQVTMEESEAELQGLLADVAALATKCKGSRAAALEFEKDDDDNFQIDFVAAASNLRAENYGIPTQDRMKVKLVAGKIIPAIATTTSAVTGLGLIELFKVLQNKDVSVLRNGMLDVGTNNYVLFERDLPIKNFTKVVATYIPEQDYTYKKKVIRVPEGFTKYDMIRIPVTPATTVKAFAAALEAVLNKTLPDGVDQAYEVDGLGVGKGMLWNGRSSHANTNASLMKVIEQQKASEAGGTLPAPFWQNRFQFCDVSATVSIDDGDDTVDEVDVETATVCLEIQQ

[3] = molecular target: T2, Aspartate--tRNA(Asp/Asn) ligase (Mycobacterium tuberculosis (strain ATCC 25618 / H37Rv)) (UniProt P9WFW3); test: Assay for Asp RNA synthetase-1 from Mycobacterium tuberculosis; format: functional; conditions: 30 µM; further: in the data most compounds retested in dose-response had high values
T2 sequence (whole entry): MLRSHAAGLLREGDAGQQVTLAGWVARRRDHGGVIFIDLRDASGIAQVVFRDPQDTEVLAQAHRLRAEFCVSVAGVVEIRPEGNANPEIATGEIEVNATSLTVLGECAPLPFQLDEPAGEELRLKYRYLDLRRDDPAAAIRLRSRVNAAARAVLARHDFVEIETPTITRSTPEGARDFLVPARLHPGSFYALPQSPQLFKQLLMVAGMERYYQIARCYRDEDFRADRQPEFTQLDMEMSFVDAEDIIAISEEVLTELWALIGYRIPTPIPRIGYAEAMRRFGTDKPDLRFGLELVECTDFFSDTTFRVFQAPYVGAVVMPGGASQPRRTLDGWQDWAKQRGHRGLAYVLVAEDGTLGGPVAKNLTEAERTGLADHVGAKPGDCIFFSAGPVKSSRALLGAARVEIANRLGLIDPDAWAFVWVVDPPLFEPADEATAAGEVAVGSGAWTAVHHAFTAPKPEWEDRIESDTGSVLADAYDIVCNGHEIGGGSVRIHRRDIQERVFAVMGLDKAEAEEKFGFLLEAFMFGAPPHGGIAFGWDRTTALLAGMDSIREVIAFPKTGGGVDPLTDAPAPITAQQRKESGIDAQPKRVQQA

[4] = molecular target: Sialic acid-binding Ig-like lectin 9 (Homo sapiens) (UniProt Q9Y336); test: Hs-Siglec9 ALPHAscreen SOP 20170721; conditions: 10 µM
Chain of Sialic acid-binding Ig-like lectin 9 (Homo sapiens) (Q9Y336 whole entry): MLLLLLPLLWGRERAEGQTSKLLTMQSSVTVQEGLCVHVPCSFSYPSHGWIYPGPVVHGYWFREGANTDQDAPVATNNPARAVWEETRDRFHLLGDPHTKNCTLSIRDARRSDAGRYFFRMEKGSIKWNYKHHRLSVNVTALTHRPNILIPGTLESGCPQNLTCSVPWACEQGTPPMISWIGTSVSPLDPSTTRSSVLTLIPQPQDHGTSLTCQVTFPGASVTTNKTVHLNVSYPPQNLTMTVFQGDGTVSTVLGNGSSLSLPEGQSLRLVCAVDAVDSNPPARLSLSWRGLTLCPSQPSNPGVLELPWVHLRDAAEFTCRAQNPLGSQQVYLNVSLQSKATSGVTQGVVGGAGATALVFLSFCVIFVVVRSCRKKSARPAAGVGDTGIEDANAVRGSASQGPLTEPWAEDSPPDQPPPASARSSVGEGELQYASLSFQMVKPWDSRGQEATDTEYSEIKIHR

Trypanosoma cruzi = test: Trypanosoma cruzi phosphomannomutase and mannose-1-phosphate guanylyltransferase assay; format: functional; conditions: 10 µM
[5] = molecular target: T3, Arginase-2, mitochondrial (Homo sapiens) (UniProt P78540); test: in vitro enzyme assay to detect the production of urea directly proportional to the activity of Arginase II; format: functional; conditions: 33.3 µM; further: in the data most compounds retested in dose-response had high values
T3 sequence (whole entry): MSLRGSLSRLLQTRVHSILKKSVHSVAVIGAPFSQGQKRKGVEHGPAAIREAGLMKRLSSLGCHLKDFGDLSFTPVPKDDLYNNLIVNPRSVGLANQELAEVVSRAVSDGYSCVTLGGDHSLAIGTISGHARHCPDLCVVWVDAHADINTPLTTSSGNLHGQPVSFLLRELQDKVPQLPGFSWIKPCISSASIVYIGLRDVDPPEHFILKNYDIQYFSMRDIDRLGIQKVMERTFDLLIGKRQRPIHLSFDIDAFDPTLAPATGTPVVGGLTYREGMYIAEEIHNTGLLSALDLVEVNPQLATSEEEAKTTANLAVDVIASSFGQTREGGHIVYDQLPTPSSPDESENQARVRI

[6] = molecular target: T4, Proteasome subunit beta (Trypanosoma cruzi) (UniProt O96673); test: Trypanosoma cruzi proteasome chymotrypsin-like activity (TcProtChymo) assay.; further: in the data most compounds retested in dose-response had high values; format: functional; conditions: 9.37 µM
T4 sequence (whole entry): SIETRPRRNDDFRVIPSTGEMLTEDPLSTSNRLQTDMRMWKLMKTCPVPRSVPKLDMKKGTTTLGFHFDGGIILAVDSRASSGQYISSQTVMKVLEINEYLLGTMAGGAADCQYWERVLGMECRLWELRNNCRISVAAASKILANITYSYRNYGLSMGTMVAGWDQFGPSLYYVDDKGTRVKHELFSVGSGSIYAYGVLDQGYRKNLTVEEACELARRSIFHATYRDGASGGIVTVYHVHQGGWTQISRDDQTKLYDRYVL

Homo sapiens = organism: Homo sapiens; test: To identify inhibition of the IFN signalling (Jak-Stat) pathway via expression of an eGFP reporter gene under the control of an IFN-stimulated response element (ISRE) containing MxA promoter.; format: functional; conditions: 30 µM
[7] = molecular target: Shiga toxin 2 (Escherichia coli O157:H7) (UniProt P09385+P09386); test: E. coli 0.157:H7 Shiga Toxin SOP - stx2 screening assay; format: functional; conditions: 30 µM
[8] = molecular target: T5, Tyrosyl-tRNA synthetase, putative (Trypanosoma cruzi (strain CL Brener)) (UniProt Q4DSP6); test: Trypanosoma cruzi tyrosyl tRNA synthetase (TcYRS) _High Tyrosine SOP; format: functional; conditions: 30 µM; further: in the data most compounds retested in dose-response had high values
T5 sequence (whole entry): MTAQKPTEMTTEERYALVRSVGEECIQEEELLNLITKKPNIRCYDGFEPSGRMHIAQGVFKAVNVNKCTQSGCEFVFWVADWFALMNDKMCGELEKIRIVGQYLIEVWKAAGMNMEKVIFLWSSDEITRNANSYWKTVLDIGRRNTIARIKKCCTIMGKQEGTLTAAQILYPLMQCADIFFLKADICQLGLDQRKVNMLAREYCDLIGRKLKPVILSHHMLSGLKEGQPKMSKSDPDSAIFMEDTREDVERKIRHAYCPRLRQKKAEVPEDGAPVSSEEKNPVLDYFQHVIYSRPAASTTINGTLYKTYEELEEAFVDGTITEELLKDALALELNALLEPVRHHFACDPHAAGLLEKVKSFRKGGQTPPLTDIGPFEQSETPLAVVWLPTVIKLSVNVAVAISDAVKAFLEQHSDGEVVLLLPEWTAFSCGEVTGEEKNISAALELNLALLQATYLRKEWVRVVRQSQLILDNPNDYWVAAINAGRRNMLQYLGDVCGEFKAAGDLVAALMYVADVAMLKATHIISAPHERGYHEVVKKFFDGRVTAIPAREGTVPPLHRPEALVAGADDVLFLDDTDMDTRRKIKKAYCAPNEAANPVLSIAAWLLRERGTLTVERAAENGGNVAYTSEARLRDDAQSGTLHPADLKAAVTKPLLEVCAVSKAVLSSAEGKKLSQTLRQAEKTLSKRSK

[9] = molecular target: T5, Tyrosyl-tRNA synthetase, putative (Trypanosoma cruzi (strain CL Brener)); test: Trypanosoma cruzi tyrosyl tRNA synthetase (TcYRS) SOP; format: functional; conditions: 30 µM
[10] = molecular target: Chromo domain-containing protein 1 (Saccharomyces cerevisiae (strain ATCC 204508 / S288c) (Baker's yeast)) (UniProt P32657); test: ScCHD-1 Enzyme Inhibition Assay; format: functional; conditions: 30 µM; further: in the data most compounds retested in dose-response had high values
Chain of Chromo domain-containing protein 1 (Saccharomyces cerevisiae (strain ATCC 204508 / S288c) (Baker's yeast)) (P32657 whole entry, the tested form may be a part): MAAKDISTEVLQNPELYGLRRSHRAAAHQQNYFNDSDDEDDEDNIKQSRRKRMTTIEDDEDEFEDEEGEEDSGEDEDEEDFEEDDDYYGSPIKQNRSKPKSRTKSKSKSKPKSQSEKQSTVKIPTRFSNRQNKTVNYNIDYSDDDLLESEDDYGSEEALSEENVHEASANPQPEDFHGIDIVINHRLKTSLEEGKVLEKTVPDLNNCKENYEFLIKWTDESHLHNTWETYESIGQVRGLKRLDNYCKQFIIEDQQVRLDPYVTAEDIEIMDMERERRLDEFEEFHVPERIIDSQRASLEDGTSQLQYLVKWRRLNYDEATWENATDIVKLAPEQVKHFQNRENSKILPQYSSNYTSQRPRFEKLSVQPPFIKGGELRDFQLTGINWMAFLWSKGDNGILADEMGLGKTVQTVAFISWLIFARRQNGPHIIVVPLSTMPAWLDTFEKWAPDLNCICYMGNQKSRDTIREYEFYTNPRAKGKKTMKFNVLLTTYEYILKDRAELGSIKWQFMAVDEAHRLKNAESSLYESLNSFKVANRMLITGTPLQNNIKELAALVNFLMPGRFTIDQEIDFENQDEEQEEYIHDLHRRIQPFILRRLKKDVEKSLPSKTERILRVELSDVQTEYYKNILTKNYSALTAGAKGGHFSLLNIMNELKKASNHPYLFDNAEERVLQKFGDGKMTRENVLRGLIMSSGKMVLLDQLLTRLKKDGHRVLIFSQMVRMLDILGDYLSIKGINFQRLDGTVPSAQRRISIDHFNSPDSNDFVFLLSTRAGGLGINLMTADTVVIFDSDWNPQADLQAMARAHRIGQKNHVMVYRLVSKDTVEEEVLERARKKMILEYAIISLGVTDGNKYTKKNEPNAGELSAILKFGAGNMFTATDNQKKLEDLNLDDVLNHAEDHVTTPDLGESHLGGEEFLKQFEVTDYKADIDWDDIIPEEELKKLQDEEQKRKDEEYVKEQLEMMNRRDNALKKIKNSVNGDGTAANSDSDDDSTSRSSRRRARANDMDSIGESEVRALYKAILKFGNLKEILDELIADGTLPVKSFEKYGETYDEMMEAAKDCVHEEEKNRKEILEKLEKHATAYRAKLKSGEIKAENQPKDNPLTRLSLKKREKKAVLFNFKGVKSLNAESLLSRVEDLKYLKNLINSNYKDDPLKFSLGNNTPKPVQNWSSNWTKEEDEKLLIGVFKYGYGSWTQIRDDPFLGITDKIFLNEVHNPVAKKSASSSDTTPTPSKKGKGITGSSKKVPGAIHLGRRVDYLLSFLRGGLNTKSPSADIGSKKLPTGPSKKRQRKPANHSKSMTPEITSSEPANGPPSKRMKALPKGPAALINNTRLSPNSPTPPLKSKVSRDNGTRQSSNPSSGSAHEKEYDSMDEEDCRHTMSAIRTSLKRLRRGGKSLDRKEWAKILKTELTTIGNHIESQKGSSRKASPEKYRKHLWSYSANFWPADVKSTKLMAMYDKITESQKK

Chain of Protein translocase subunit SecA (Escherichia coli (strain K12)) (P10408 whole entry): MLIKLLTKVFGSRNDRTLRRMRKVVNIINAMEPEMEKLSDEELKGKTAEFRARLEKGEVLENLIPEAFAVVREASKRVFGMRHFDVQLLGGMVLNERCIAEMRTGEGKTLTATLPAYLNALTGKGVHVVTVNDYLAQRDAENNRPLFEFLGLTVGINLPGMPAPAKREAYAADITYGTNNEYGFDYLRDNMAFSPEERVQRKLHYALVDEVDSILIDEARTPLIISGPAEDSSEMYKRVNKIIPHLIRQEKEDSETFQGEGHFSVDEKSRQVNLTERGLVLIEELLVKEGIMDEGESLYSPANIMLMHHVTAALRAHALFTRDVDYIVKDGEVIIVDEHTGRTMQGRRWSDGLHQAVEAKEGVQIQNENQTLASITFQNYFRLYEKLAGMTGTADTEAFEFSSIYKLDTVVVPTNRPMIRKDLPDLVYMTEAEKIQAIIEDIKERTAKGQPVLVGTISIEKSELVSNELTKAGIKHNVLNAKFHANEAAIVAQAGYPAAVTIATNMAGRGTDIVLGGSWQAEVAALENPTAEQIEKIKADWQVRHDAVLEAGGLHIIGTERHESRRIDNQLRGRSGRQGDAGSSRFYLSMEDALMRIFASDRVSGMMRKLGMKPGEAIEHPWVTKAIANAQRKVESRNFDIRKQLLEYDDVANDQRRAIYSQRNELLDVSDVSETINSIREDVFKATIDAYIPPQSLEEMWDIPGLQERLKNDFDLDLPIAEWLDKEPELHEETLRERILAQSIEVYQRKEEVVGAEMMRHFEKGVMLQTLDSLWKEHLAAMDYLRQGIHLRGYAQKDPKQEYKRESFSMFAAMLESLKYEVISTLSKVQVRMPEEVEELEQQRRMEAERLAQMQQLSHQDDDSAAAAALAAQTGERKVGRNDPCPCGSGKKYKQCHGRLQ

| Structure (SMILES) | Percent Effect [1] [%] | Percent Effect [2] [%] | Percent Effect [3] [%] | Percent Effect [4] [%] | Percent Effect (Trypanosoma cruzi) [%] | Percent Effect [5] [%] | Percent Effect [6] [%] | Percent Effect (Homo sapiens) [%] | Percent Effect [7] [%] | Percent Effect [8] [%] | Percent Effect [9] [%] | Percent Effect [10] [%] |
| --- | --- | --- | --- | --- | --- | --- | --- | --- | --- | --- | --- | --- |
| NC(=O)N1CC2(CCNCC2)c2cc(Cl)ccc21 | 0.158 | 1.3 | 0.933 | -0.465 | -3.38 | 4.11 | 8.84 | 10.9 | 4.45 | 0 | -2.5 | 2.33 |
| COCC(=O)N1C[C@@H]2OCCN(Cc3c(C)noc3C)[C@@H]2C1 | -1.15 | 1.3 | -3.8 | -1.81 | 3.02 | 17 | 27.1 | 5.87 | -14.3 | 5.79 | 10.3 | 24 |
| CCn1nc(C)c(CCn2ccnc2-c2cc3n(n2)CCCNC3)c1C |  |  | -1.76 |  |  |  |  |  |  |  |  |  |
| CC[C@H]1N(C)CCC[C@]12CCC(=O)N2Cc1ccncc1 | -1.96 | 32.5 | 0.228 | 0.456 | 1.69 | -1.83 | 14.3 | 16.7 | -15.6 | 7.73 | 10 | -8.84 |
| COCCNC(=O)c1cn(C(C)(C)C)c2ncccc12 | 107 | 6.67 | 2.31 | -7.99 | 0.197 | 6.2 | 11 | 3.2 | 4 | 0 | 10 | -17.6 |
